Screens as filed in PubChem.
Sampled rows, rich in hits. Any-hit rate of the full collection: about 9.4%.
SMN2 splice up: increases expression of the SMN2 splice variant. HEK293 SMN2-luciferase splicing reporter, luminescence, 30-36 h. Potency, µM (titrated, usually from 46.1 µM), without a hit: at the top dose activity change, positive = activation, usual class: activators. hit rate 2.8% among 210,000; note: % of control where 0% means no effect; nearly all actives have a fitted effect of over 55% in size
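HEK293 cells carry an SMN2 […]–luciferase reporter in which exon 7 inclusion puts luciferase in frame. Cells were plated 10-12 h before compound addition, then incubated 30-36 h at 37C. ONE-Glo luminescence was read; sodium butyrate at 4.5 mM final served as control.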
Rab9 promoter act: activates the Rab9 promoter. Huh7 Rab9 promoter-luciferase reporter, luminescence, 24 h. hit rate 2.8% among 320,000. Potency, µM (top dose mostly 9.22 µM), inactives show at the highest dose activation, negative = inhibition, most hits filed as activators; note: % of control where 0% means no effect; nearly all actives have a fitted effect of over 60% in size
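Rab9 promoter-driven luciferase in stably transfected Huh7 cells; 1500 cells/well rested 2 h, exposed to compound in DMSO for 24 h at 37 °C, 5% CO2. Luminescence read 10 min after adding luciferase reagent at ambient temperature.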
FLuc counter: counter-screen for miR-21 project: firefly luciferase inhibitors or activators | P08659 | purified FLuc, Km substrates, luminescence inhibition | Potency, µM (titrated, usually from 57.5 µM), inactives show at the highest dose activity change, negative = inhibition, usual class: inhibitors | hit rate 6.9% among 360,000;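 note: plate controls were vehicle for no effect and reference inhibitor for full effect; nearly all actives have a fitted effect of over 55% in size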
Target sequence (P08659 whole entry, looked up): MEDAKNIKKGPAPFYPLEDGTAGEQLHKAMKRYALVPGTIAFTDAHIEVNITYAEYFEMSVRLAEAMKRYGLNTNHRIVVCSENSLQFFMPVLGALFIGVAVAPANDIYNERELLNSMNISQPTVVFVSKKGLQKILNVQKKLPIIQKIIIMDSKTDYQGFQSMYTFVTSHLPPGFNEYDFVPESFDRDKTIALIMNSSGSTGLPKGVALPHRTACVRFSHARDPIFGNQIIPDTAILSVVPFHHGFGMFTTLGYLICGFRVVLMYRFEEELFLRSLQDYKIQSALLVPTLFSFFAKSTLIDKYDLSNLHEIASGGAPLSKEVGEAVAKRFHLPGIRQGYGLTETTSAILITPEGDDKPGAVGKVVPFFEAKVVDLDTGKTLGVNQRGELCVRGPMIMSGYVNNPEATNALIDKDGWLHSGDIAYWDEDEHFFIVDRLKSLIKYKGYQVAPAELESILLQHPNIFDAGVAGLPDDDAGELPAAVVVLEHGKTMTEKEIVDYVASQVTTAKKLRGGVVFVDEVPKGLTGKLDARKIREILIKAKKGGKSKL
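Purified P. pyralis luciferase, 10 nM final, with Km-level 10 uM D-luciferin and 10 uM ATP in 50 mM Tris acetate pH 7.5, 10 mM Mg acetate, 0.01% Tween-20, 0.05% BSA; 6-point qHTS titration about 60 µM downward; luminescence read.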
ELG1 DNA repair: inhibitors of ELG1-dependent DNA repair in HEK293T cells | Potency, µM (titrated, usually from 46.1 µM), inactives show at the highest dose activity change, negative = inhibition, actives largely listed as inhibitors | hit rate 2.3% among 330,000 | HEK293T ELG1-luciferase reporter, luminescence, 16 h; DNA damage induced by 5-fluorouridine; note: % is set by controls: 0 for no effect and ±100 for the full control effect; nearly all actives have a fitted effect of over 55% in size
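5-Fluorouridine DNA damage + compound/DMSO, 2,000 cells/well, 16 h, 37 °C/5% CO2. ONE-Glo, 30 min RT, luminescence. Readout = decrease in reporter signal.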
ELG1 genotox: inducers of genotoxicity in HEK293T ELG1-luciferase cells; HEK293T ELG1-luciferase reporter, luminescence, 16 h; Potency, µM (titrated, usually from 46 µM), for the others: top-dose activity change, positive = activation, hits mostly activators; AID 504466; hit rate 1.3% among 330,000; note: % of control where 0% means no effect; nearly all actives have a fitted effect of over 60% in size
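Luminescence read-out: rising ELG1-luciferase signal, reflecting elevated ELG1 protein under genetic stress, flags genotoxic compounds. Cells were treated for 16 hr at 37 °C before ONE-Glo detection.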
NPC1 promoter act: activates the NPC1 promoter | Huh7 NPC1 promoter luciferase reporter, 24 h | Potency, µM (doses to about 9.22 µM), without a hit: at the highest dose activation, hits mostly activators | hit rate 2.4% among 320,000 | AID 485313; note: % of control where 0% means no effect; nearly all actives have a fitted effect of over 60% in size
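Readout is luciferase luminescence, reflecting NPC1 promoter activation in stably transfected Huh7 cells after 24 h compound exposure at 37 °C in reduced-serum medium with 10% FBS.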
Starred values were filed as active, the others as inactive; [ ] = remark or other dose. Calls come from the whole dose curve; as a rule, active = well fitted curve in the direction sought with a large enough effect; inconclusive = small, poorly fitted or top-dose-only effect, or another doubt; inactive = no such curve, though single readings can be large; an effect the other way counts as inactive or inconclusive. Potency is the fitted concentration of half-maximal effect.

For c1ccc(CN(CCN(Cc2ccccn2)Cc2ccccn2)Cc2ccccn2)nc1 the results were SMN2 splice up -101.1%.
CC(=O)c1cccc(NC(=O)NNC(=O)c2ccc(Cl)cc2Cl)c1 was read as Rab9 promoter act -6.2%, FLuc counter -6.2%, ELG1 DNA repair inconclusive, ELG1 genotox -9.6% and NPC1 promoter act -4.6%.
Screening Cc1ccc(C)c(NC(=O)c2cnn(-c3ccccc3)c2C)c1 returned Rab9 promoter act inconclusive, FLuc counter 21.3µM*, ELG1 DNA repair inconclusive, ELG1 genotox 6.4% and NPC1 promoter act 30.0%.
For CCOc1c(/C=C(\C#N)C(N)=O)c2ccccc2n1CC the results were SMN2 splice up -5.8%, Rab9 promoter act -5.1%, FLuc counter -0.2%, ELG1 DNA repair 13µM*, ELG1 genotox -4.0% and NPC1 promoter act 1.1%.
For CC(C)(C)C(=O)Nc1ccc(C(=O)NNC(=O)c2ccccc2)cc1 the results were SMN2 splice up 7.6%, Rab9 promoter act 20.0%, FLuc counter inconclusive, ELG1 DNA repair inconclusive, ELG1 genotox 9.5% and NPC1 promoter act 16.6%.
COc1ccc(CCNC(=O)Cn2c(=O)n(-c3cc(OC)c(OC)c(OC)c3)c(=O)c3ccccc32)cc1OC was read as SMN2 splice up -0.8% and FLuc counter 2.5%.
C[C@H](CO)N1C[C@H](C)[C@@H](CN(C)S(=O)(=O)c2ccccc2)Oc2ccc(NC(=O)Nc3ccccc3)cc2C1=O was read as ELG1 DNA repair 20.6µM* and ELG1 genotox -4.6%.
Cc1ccc(C(=O)N2CCN(c3ccc(NC(=O)c4cccs4)cc3)CC2)cc1 was read as Rab9 promoter act -2.8%, FLuc counter 2.0%, ELG1 DNA repair 9.2µM*, ELG1 genotox -13.8% and NPC1 promoter act -0.1%.
For NC(=O)COC(=O)c1cc(=O)[nH]c2ccccc12 the results were Rab9 promoter act 0.2%, FLuc counter 0.7%, ELG1 DNA repair 0.0%, ELG1 genotox -0.5% and NPC1 promoter act -2.6%.
COc1ccc(/C=N/NC(=S)Nc2ccccc2[N+](=O)[O-])cc1O was read as SMN2 splice up inconclusive, Rab9 promoter act -2.3%, FLuc counter 0.426µM*, ELG1 DNA repair inconclusive, ELG1 genotox 5.17µM* and NPC1 promoter act 22.4%.
`O=C(CCCOc1ccc(Cl)cc1Cl)Nc1ccncc1` gave SMN2 splice up -21.5%, Rab9 promoter act -0.4%, FLuc counter 23.9µM*, ELG1 DNA repair -13.0%, ELG1 genotox -0.1% and NPC1 promoter act -3.1%.
`O=C1Nc2ccccc2S/C1=C\C(=O)N1CCCC1` gave SMN2 splice up 12.6µM*, Rab9 promoter act 3.55µM*, FLuc counter 12µM*, ELG1 DNA repair inconclusive, ELG1 genotox -18.8% and NPC1 promoter act 19.2%.
COc1cccc(/C=C/C(=O)c2ccc(C)c([N+](=O)[O-])c2)c1 was read as SMN2 splice up 118.9%, Rab9 promoter act -4.4%, FLuc counter inconclusive, ELG1 DNA repair inconclusive, ELG1 genotox 6.5% and NPC1 promoter act -1.1%.
O=C(c1cc(-c2cccc3ccccc23)nc2ccccc12)N1CCN(CCO)CC1 was read as ELG1 DNA repair 4.61µM* and ELG1 genotox -3.7%.
CCN(CC)Cc1c(-c2ccccc2)[nH]c2ccc(C)cc2c1=O was read as SMN2 splice up -7.1%, Rab9 promoter act 0.6%, FLuc counter -11.8%, ELG1 DNA repair 0.0%, ELG1 genotox 4.9% and NPC1 promoter act 21.5%.
For COc1cccc(NC(=O)c2ccccc2-c2nc(-c3ccccc3)no2)c1 the results were SMN2 splice up -13.5%, Rab9 promoter act -1.2%, FLuc counter inconclusive, ELG1 DNA repair -26.7%, ELG1 genotox 5.7% and NPC1 promoter act -0.2%.
Screening O=C(O)CCC[C@H](O)\C=C/C=C/C=C/[C@H](O)C/C=C\CCCCCO returned SMN2 splice up 16.4%.
`COc1ccccc1NC(=O)c1sc2ncn(Cc3ccccc3Cl)c(=O)c2c1C` gave FLuc counter -4.5%.
c1ccc(-c2ccc(-c3nc(-c4ccncc4)no3)cc2)cc1 was read as SMN2 splice up inconclusive, Rab9 promoter act 0.141µM*, FLuc counter 0.601µM*, ELG1 DNA repair inconclusive, ELG1 genotox 1.64µM* and NPC1 promoter act inconclusive.
`Cc1ccc(/C=C/C(=O)Nc2ccc(N(C)C)cc2)o1` gave SMN2 splice up 14.1µM*, Rab9 promoter act inconclusive, FLuc counter 3.01µM*, ELG1 DNA repair inconclusive, ELG1 genotox inconclusive and NPC1 promoter act inconclusive.
For CCC(C)n1c(/C=C/c2ccccc2)nc2ccccc21 (centres undefined) the results were SMN2 splice up 13.4%, Rab9 promoter act 3.1%, FLuc counter 12µM*, ELG1 DNA repair 0.9%, ELG1 genotox 0.3% and NPC1 promoter act -1.5%.
`CC(=O)c1cccc(NC(=O)CCc2c(C)nc3c(-c4ccc(F)cc4)c(C)nn3c2C)c1` gave SMN2 splice up 4.1% and FLuc counter -2.9%.
`COc1ccc2nc(NC(=O)CSc3nc(SC)ns3)sc2c1` gave SMN2 splice up inconclusive, Rab9 promoter act inconclusive, FLuc counter inconclusive, ELG1 DNA repair inconclusive, ELG1 genotox 13.6% and NPC1 promoter act 20.3%.
Screening Cn1c(=O)oc2cc(S(=O)(=O)NC(CC(=O)O)c3cccc(Br)c3)ccc21 (centres undefined) returned FLuc counter -9.4%.
Screening COc1cccc(OCc2cc(C(=O)N(C)Cc3nc4ccccc4[nH]3)no2)c1 returned Rab9 promoter act inconclusive, FLuc counter 10.7µM*, ELG1 DNA repair inconclusive, ELG1 genotox inconclusive and NPC1 promoter act 3.16µM*.
For COc1ccc2c(c1OC)C(=O)N1c3ccccc3SC21 (centres undefined) the results were SMN2 splice up 11.2µM*, Rab9 promoter act 2.82µM*, FLuc counter 2.39µM*, ELG1 DNA repair inconclusive, ELG1 genotox inconclusive and NPC1 promoter act 2.51µM*.
`COc1ccccc1NC(=O)C1=C(C)Nc2nc(-c3ccco3)nn2C1c1cccc(C)c1` (centres undefined) gave SMN2 splice up -5.8% and FLuc counter -6.5%.
